According to PubChem BioAssay (Tox21):
Inconclusive results are not listed. Entries that show only a call come without a potency. Unmarked numbers belong to inactive results. Calls of active or inactive are those of the source. The call rests on the fitted dose curve.

test: cAMP Responsive Elements (CRE) small molecule agonists, cell-based qHTS assay (AID 1963590); conditions: CRE-bla HEK293T, beta-lactamase FRET ratio, 3 h; series mostly up to 92.4 µM
Excerpt: U.S. Tox21 Program National Center for Advancing Translational Sciences [NCATS] Division of Preclinical Innovation [DPI] U.S. Environmental Protection Agency [EPA] National Institutes of Environmental Health Sciences [NIEHS] National Toxicology Program [NTP] U.S. Food and Drug Administration [FDA] Tox21 Assay Overview: CREB (cyclic-AMP Responsive Element Binding Protein) is a cellular transcription factor. It binds to certain DNA sequences called cAMP Responsive Elements (CRE) and regulates the transcription of the genes. […] This cell line can be used to find agonists/antagonists of the cyclic AMP signaling pathway. The activation of the report gene under culture conditions can be detected by fluorescence intensity. This cell line has been used to screen the Tox21 10K compound library to identify agonists that induce oxidative stress.
Tox21 Assay Protocol Summary: CRE-bla Hek 293T cells were suspended in assay medium (DMEM containing 10% dialyzed FBS, 0.1 mM NEAA, 1 mM sodium pyruvate and 25 mM HEPES) and dispensed at 2,000 cells/5 uL /well into 1536-well black wall/clear bottom plates using a Multidrop Combi (ThermoFisher Scientific, Waltham, MA) dispenser. After the assay plates were incubated at 37 C/5% CO2 for 18 hrs, 23 nL of compounds dissolved in DMSO, positive controls or DMSO only was transferred to the assay plate by a pintool workstation (Kalypsys, San Diego, CA). After the plates were incubated at 37 C/5% CO2 for 3 hrs, 1 uL of LiveBLAzer B/G FRET substrate (Invitrogen, Carlsbad, CA) was added to each well using Bioraptr Flying Reagent Dispenser (FRD, Aurora Discovery, San Diego, CA). The plates were incubated at room temperature for 2 h.

| Compound | Potency | activation |
| --- | --- | --- |
| C/C(=N\O)[C@@H](C)NCC(C)(C)CN[C@H](C)/C(C)=N/O | inactive | – |
| CC(=O)OC/C=C(\C)CC/C=C(\C)CCC=C(C)C | inactive | – |
| O=Cc1cc2ccccc2o1 | inactive | – |
| O=C(O)c1cc(C(=O)O)cc([N+](=O)[O-])c1 | inactive | – |
| CCCN[C@H]1CCc2nc(N)sc2C1 | inactive | – |
| CN1CCCC1=O | inactive | – |
| OC1(c2ccc(Cl)cc2)CCNCC1 | inactive | – |
| Cc1ccccc1C(=O)N1CC/C(=N\OS(=O)(=O)O)c2ccc(Cl)cc21 | inactive | – |
| Cc1ccc2ccccc2c1[N+](=O)[O-] | inactive | – |
| CCOc1ccccc1C(N)=O | inactive | – |
| COC(/C=C(\C)CCC=C(C)C)OC | inactive | – |
| Cc1ncc(CSSCc2cnc(C)c(O)c2CO)c(CO)c1O | inactive | – |
| COc1cc(C(=S)N2CCOCC2)ccc1O | inactive | – |
| CC(C)S | inactive | – |
| CCCCCCCCCCCCCCCCBr | – | -0.367% [at 19 µM] |
| CC1(C)CO[C@@H](CC(=O)O)CN1 | inactive | – |
| C=C(C)[C@H]1CC=C(C)C(=O)C1 | inactive | – |
| Nc1ccc([N+](=O)[O-])c(C(F)(F)F)c1 | inactive | – |
| C1CCCC1 | inactive | – |
| CC(=O)OCCC1CCCCC1 | inactive | – |

| Compound | Potency | activation |
| --- | --- | --- |
| COC(=O)Nc1nc2ccc(S(=O)c3ccccc3)cc2[nH]1 (stereo not given) | inactive | – |
| O=[N+]([O-])c1ccc(F)cc1F | inactive | – |
| C=CC(=O)OCCOC(=O)C=C | inactive | – |
| CC1CC(O)CC(C)(C)C1 (stereo not given) | inactive | – |
| CC(=O)O[C@H]1C[C@@H]2CC[C@@]1(C)C2(C)C | inactive | – |
| CC(=O)c1ccc2ccccc2c1 | inactive | – |
| NCC1(Cc2noc(=O)[nH]2)CCCCC1 | inactive | – |
| [Cl][Dy]([Cl])[Cl] | inactive | – |
| C=CC(=O)NC(C)C | inactive | – |
| N[C@@H](CCC(=O)Nc1ccc([N+](=O)[O-])cc1)C(=O)O | inactive | – |
| CNc1ccccc1 | inactive | – |
| CC(C)CCCO | inactive | – |
| Clc1ccc2c(c1)C(N1CCNCC1)=Nc1ccccc1O2 | inactive | – |
| C[Si](C)O[Si](C)C | inactive | – |
| O=C(OCCOCCO)c1ccccc1Nc1cccc(C(F)(F)F)c1 | inactive | – |
| C=CC(=O)CC | inactive | – |
| CCCOC(C)=O | inactive | – |
| CCCCOC(O)CC (stereo not given) | inactive | – |
| O=C(O)c1cc(=O)c2ccccc2o1 | inactive | – |
| CN/C(=C\[N+](=O)[O-])NCCSCc1ccc(CN(C)C)o1 | inactive | – |
